TDP1 cell noCPT: qHTS for Inhibitors of human tyrosyl-DNA phosphodiesterase 1 (TDP1): qHTS in cells in absence of CPT | 420,000 compounds, 15% hits | DT40 Tdp1-/- hTDP1 cells, no CPT, ATP luminescence, 48 h | AID 686978, 2013 | Potency, µM (series often up to 46.2 µM), usual class: inhibitors; also: nearly all actives have a fitted effect of over 55% in size
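Chicken DT40 Tdp1-/- cells stably complemented with human TDP1 were seeded at 400 cells/well with DMSO in place of 20 nM camptothecin. After compound pinning, cells grew at least 48 hr at 37 °C; viability read by CellTiter-Glo luminescence.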
BCR signal inh: chronic active BCR signaling inhibition. ABC-DLBCL IkBa-CBG/CBR reporter, luminescence ratio, 4 h. Potency, µM (series often up to 46.1 µM), hits mostly inhibitors. 340,000 compounds, 0.05% hits. AID 493014; active = well fitted inhibition curve with a large enough effect in the signal ratio, with a control signal flat, not every such curve was filed as active; inconclusive = small, poorly fitted or top-dose-only effect, or effect the other way, or a change in a side signal; the % refers to the signal ratio
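Cell line TMD8 (human ABC DLBCL), stably expressing tet-inducible CBG68-IkBa fusion and CBR; IMDM/0.5% FBS; cpd up to 46 uM; dox induction, 4 h, 37C/5% CO2; dual luminescence; green/red ratio; MG132 control.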
SW480 rerep: inducers of DNA re-replication in SW480 colon cancer cells; SW480 DNA re-replication, Hoechst DNA content imaging, 48 h; Potency, µM (doses to about 46.1 µM), most hits filed as activators; 340,000 compounds, 1.8% hits; also: nearly all actives have a fitted effect of over 55% in size
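Cells (250 per well) received 23 nL compound or DMSO by pin tool and were kept 48 hr at 37 C, 5% CO2. Nuclei were then stained with Hoechst for 40 min and scanned for DNA content.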
TDP1 cell CPT: growth inhibition of DT40 Tdp1-/-;hTDP1 cells with camptothecin (screen for TDP1 inhibitors); AID 686979; chicken DT40 Tdp1-/-;hTDP1 cells + 20 nM CPT, ATP luminescence, 48 h; Potency, µM (titrated, usually from 46.2 µM), most hits filed as inhibitors; 420,000 compounds, 12% hits; also: nearly all actives have a fitted effect of over 55% in size
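Cell growth measured by CellTiter-Glo luminescence after a minimum 48 h, 37 C compound exposure with 20 nM CPT in Tdp1-knockout DT40 cells stably expressing hTDP1, seeded 400/well; qHTS titration format.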
MCF10A rerep: inducers of DNA re-replication in MCF 10A breast cells; MCF 10A DNA re-replication, Hoechst nuclear intensity, 48 h; Potency, µM (doses to about 46.1 µM), usual class: activators; 350,000 compounds, 2.9% hits; AID 624296; also: nearly all actives have a fitted effect of over 50% in size
IL1B secr inh: blocks inflammasome-driven IL-1 beta release. activity change, % at 57.5 µM. 360,000 compounds, 4.7% hits. AID 743279. THP-1 LPS/ATP IL-1B secretion, AlphaLISA, 16 h; stronger effect = lower value; in the data active = activity change below about -50%; inconclusive = mostly about -30% to -49%
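THP-1 cells pretreated 1 hr with compounds (up to 57.5 uM final), then stimulated with LPS (250 ng/mL final) plus ATP (1.25 mM final); secreted IL-1B measured by AlphaLISA after 16 hr, decreased signal indicating inhibition.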
Numbers stand for hits; n = inactive; u = inconclusive; x = no result given; [ ] = dose if it differs, or a comment. This is a sample that favours compounds with a hit; in the whole collection about 19% have one here. Unless noted, calls follow the shape of the dose curve; as a rule, active = well fitted curve in the direction sought with a large enough effect; inconclusive = small, poorly fitted or top-dose-only effect, or another doubt; inactive = no such curve, though single readings can be large; an effect the other way counts as inactive or inconclusive.

SMILES	TDP1 cell noCPT	BCR signal inh	SW480 rerep	TDP1 cell CPT	MCF10A rerep	IL1B secr inh
CCOc1ccc(NC(=O)Cn2c(=O)oc3cc(Cl)ccc32)cc1	u	n	n	u	n	n
Cc1c(C(=O)OCC(C)C)[nH]c2c1C(=O)CC(c1ccco1)C2 (stereo unspecified)	0.82µM	u	0.517µM	0.82µM	18.4µM	n
CCCCOCCCNC(=O)C[C@@H]1C[C@@]2(C(=O)OCC)CCC=C2N(Cc2cccc3ccccc23)C1=O	18.4µM	x	x	20.6µM	x	-67.4
Cc1ccccc1NCCC(=O)Nc1ccc(Cl)cc1	u	n	n	u	n	n
CN(C)c1ccc(NC(=O)CSC2=Nc3ccccc3C3=NC(CC(=O)NCc4ccccc4)C(=O)N23)cc1 (stereo unspecified)	n	n	x	n	x	x
Cc1ccc(CN2CCN(/N=C/c3cccn3C)CC2)c(C)c1	23.1µM	n	n	23.1µM	n	n
CN(c1cccc(NC(=O)CN(c2ccc(Cl)c(Cl)c2)S(=O)(=O)c2ccccc2)c1)S(C)(=O)=O	21µM	u	x	u	n	n
CC(C)NC(=O)C1(C)CSCC(=O)N1C1CC1 (stereo unspecified)	n	x	x	n	x	n
CCn1cc(/C=C(\NC(=O)c2ccc(OC)c(OC)c2)C(=O)NCCCn2ccnc2)c2ccccc21	n	x	x	n	x	x
CCOc1ccc(NC(=O)C2CCN(c3nnc(C)c4c(C)n(-c5ccccc5)nc34)CC2)cc1	n	x	x	n	x	x
CC(C)c1ccc(NC(=O)CSc2nc3ccccc3nc2N2CCCC2)cc1	13µM	n	n	18µM	u	n
CCOC(=O)/C=C/C(=O)Nc1ccc(-c2nnc3n2CCCCC3)cc1	n	u	n	n	u	u
CN1CCN(CC(O)Cn2c3ccccc3c3ccccc32)CC1 (stereo unspecified)	u	n	n	n	n	n
C/C=N/NC(=O)CCNC(=O)c1ccccc1	n	n	n	n	n	n
CS(=O)(=O)N1CCCC(C(=O)Nc2ccccc2)C1 (stereo unspecified)	n	n	n	n	n	n
CN(C(=O)c1cccc(C#CC(C)(C)O)c1)C1CCCN(Cc2ccccc2F)C1 (stereo unspecified)	n	n	n	n	n	n
COCCn1c(SCC(=O)c2c[nH]c3ccccc23)nnc1-c1ccncc1	n	u	n	n	n	n
Cn1c(Cc2ccccc2)nnc1SCc1nc2ccccc2c(=O)[nH]1	n	n	n	n	n	n
Nc1ccc(C(=O)Nc2ccc(Nc3ccncc3)cc2)cc1	29µM	u	n	u	n	n
Cc1ccc(NC(=O)C2CCCN(c3ncnc4c3nc3n4CCCCC3)C2)cc1Cl (stereo unspecified)	20.6µM	u	u	u	n	n
N#Cc1sc2nc(C3CC3)cc(-c3ccc(Cl)cc3)c2c1N	u	u	u	16µM	n	n
CCCCCC1CCC(c2ccc(/C(N)=N/O)cc2)CC1 (stereo unspecified)	8.2µM	n	2.3µM	15µM	u	n
COc1cccc(/C=N\NC(=O)Cn2nnc3ccccc32)c1O	2.9µM	n	u	3.7µM	u	n
Cc1ccccc1S(=O)(=O)Cc1ccc(C(=O)N2CCN(c3cccc(Cl)c3)CC2)o1	4.61µM	x	x	4.11µM	x	x
CCC(=O)N1CCc2cc(Br)cc(S(=O)(=O)CCC(=O)NCCc3cccc(C)c3)c21	23µM	n	x	16µM	x	x
SMILES	TDP1 cell noCPT	BCR signal inh	SW480 rerep	TDP1 cell CPT	MCF10A rerep	IL1B secr inh
OCC#Cc1ncc(C(F)(F)F)cc1Cl	7.3µM	u	u	5.2µM	u	n
COc1ccc(C(=O)N2CCCCC2CCN2CCOCC2)cc1 (stereo unspecified)	n	x	x	n	x	x
COc1ccc(-c2nc(CS(=O)(=O)CC(=O)Nc3ccc(Cl)cc3)c(C)o2)cc1	21µM	n	u	10µM	u	n
Cn1ccnc1C(=O)c1ccc(NN)c([N+](=O)[O-])c1	n	u	n	n	u	-217.2
CCOc1ccc(Nc2nnc(SCc3nc4ccccc4c(=O)[nH]3)s2)cc1	18µM	u	n	18µM	10µM	n
CCOCCc1nnc(NC(=O)CCS(=O)(=O)c2ccccc2)s1	9.2µM	u	u	21µM	21µM	n
